Results filed as inconclusive are left out. Activity calls are given as the source filed them. Unless noted, calls come from the whole dose curve; as a rule, active = well fitted curve in the direction sought with a large enough effect; inconclusive = small, poorly fitted or top-dose-only effect, or another doubt; inactive = no such curve, though single readings can be large; an effect the other way counts as inactive or inconclusive.
Columns and labels:
[1] = AP1 Signaling Pathway (AID 357; active = well fitted curve in either direction with a large enough effect, not every such curve was filed as active;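 note: ME-180 reporter cells stimulated with EGF at its EC50 level; % is set by controls: 0 for no effect and ±100 for the full control effect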); conditions: ME-180 AP-1-bla reporter, EGF-induced, beta-lactamase ratio, 5 h; at 7.69 µM (top of the series) unless noted
In short: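 Beta-lactamase reporter under AP-1 response element, ME-180 background. Stimulus: EC50 EGF. Compound exposure 5 h, 37 °C. Detection: CCF4, 2.5 h RT, 460/530 nm. Values: AC50 from titration.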

[2] = NFAT Signaling Pathway (AID 444; active = well fitted curve in either direction with a large enough effect, not every such curve was filed as active;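 note: carbachol stimulus at about its EC50 of 1 µM final; % is set by controls: 0 for no effect and ±100 for the full control effect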); conditions: Jurkat NFAT-bla M1, carbachol, beta-lactamase ratio, 5 h; at 7.69 µM (top of the series) unless noted
In short: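 Jurkat cells with NFAT-driven β-lactamase reporter and co-expressed M1 receptor, stimulated with carbachol (final 1 uM, ~EC50), compound titration, 5 h at 37 °C. CCF4 loaded 1 h at RT; 460/530 nm ratio gave %activity and AC50.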

[3] = Stat Signaling Pathway (AID 446; active = well fitted curve in either direction with a large enough effect, not every such curve was filed as active;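 note: ME-180 cervical cancer cells given 40 pM IL-6 alongside compound; SIE-controlled beta-lactamase reporter measured as 460/530 nm FRET emission ratio; % is set by controls: 0 for no effect and ±100 for the full control effect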); conditions: ME-180 SIE beta-lactamase reporter, IL-6 stimulated, 5 h; at 7.69 µM (top of the series) unless noted
In short: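 Emission at 460 and 530 nm (excitation 405 nm) reports SIE-controlled beta-lactamase in ME-180 cells. Cells received compound with 40 pM IL-6 for 5 hrs at 37 C; data scaled between 300 pM IL-6 and 125 nM JAK-inhibitor controls.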

[4] = target: Glucocorticoid receptor (Homo sapiens) (UniProt P04150); assay: GR-GFP Redistribution (AID 450;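 active = compounds whose dose series gives a full or clear partial fitted curve of increased nuclear translocation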; note: potency is the fitted concentration of half-maximal effect); conditions: U2OS GR-GFP nuclear translocation, laser cytometry, 2 h
[5] = target: Glucocorticoid receptor (Homo sapiens) (UniProt P04150); assay: GR-EFC Redistribution (AID 451; calls by dose curve; note: potency is the fitted concentration of half-maximal effect); conditions: CHO-K1 GR-EFC translocation, beta-gal luminescence, 2 h
In short: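 CHO-K1 cells expressing nuclear EA and GR-ED fragments of b-gal; compounds titrated up to 46 uM final, 2 h at 37 C. GR nuclear translocation read as complemented b-gal luminescence after 1 h RT detection.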

[6] = target: Mitogen-activated protein kinase 10 (Mus musculus) (UniProt Q61831); assay: JNK3 AlphaScreen Assay (AID 530; active = well fitted curve in either direction with a large enough effect, not every such curve was filed as active;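 note: kinase came from lysate of stimulated human HepG2 cells; signal reports phosphorylation of biotinylated GST-cJun 1-79 at Ser73 with 10 µM ATP; % is set by controls: 0 for no effect and ±100 for the full control effect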)
In short: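 HepG2 lysate (IL-1b/TNFa pre-activated) + biotin-GST-cJun 1-79 + anti-pSer73 cJun; cpd titration, 15 min RT; ATP 10 uM start; Tris pH 7.6, MgCl2, DTT, vanadate; beads in EDTA buffer; AlphaScreen.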

[7] = target: 3',5'-cyclic-AMP phosphodiesterase 4B (Homo sapiens) (UniProt Q07343); assay: qHTS Assay for Inhibitors of PDE-IV (AID 607; active = well fitted activation curve with a large enough effect in the main read-out, with a control signal flat, not every such curve was filed as active; note: % of control where 0% means no effect)
In short: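 The readout is membrane depolarisation from a cAMP-sensing CNG channel, detected with a potential dye at ex 535/em 590. Cells were HEK293-derived (endogenous PDE-IV) at 1000 cells/well, titrated up to 22.9 uM final.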

[8] = target: Dual specificity protein kinase CLK4 (Homo sapiens) (UniProt Q9HAZ1); assay: qHTS Assay for Inhibitors of CDC-like Kinase 4 (Kinase-Glo Assay) (AID 1770); note: % is set by controls: 0 for no effect and ±100 for the full control effect; nearly all actives have a fitted effect of over 65% in size
In short: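 25 nM Clk4 with 100 uM RS repeat peptide and 1 uM ATP (final) in Tris pH7.5, 10 mM MgCl2, 4.5 h at room temperature. Remaining ATP measured by Kinase-Glo luciferase luminescence.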

[9] = target: Dual specificity protein kinase CLK4 (Homo sapiens) (UniProt Q9HAZ1); assay: qHTS Assay for Inhibitors of CDC-like Kinase 4 (ADP-Glo Assay) (AID 1771); note: % is set by controls: 0 for no effect and ±100 for the full control effect; nearly all actives have a fitted effect of over 70% in size
In short: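 In this ADP-Glo format, 1 uM ATP and 100 uM RS peptide served as substrates for 25 nM Clk4 in Mg2+/EGTA/DTT/Triton buffer; reactions ran 1 hr at room temperature before luminescent ADP quantification.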

[10] = target: Dual specificity protein kinase CLK4 (Homo sapiens) (UniProt Q9HAZ1); assay: qHTS Assay for Inhibitors of CDC-like Kinase 4 (ADP-FP Assay) (AID 1795);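 note: recombinant human CLK4 phosphorylating RS repeat peptide at 1 µM ATP; % is set by controls: 0 for no effect and ±100 for the full control effect; nearly all actives have a fitted effect of over 60% in size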
In short: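 Recombinant Clk4 (6.25 nM) phosphorylated 100 uM RS repeat peptide with 1 uM ATP in 25 mM Tris pH 7.5, 10 mM MgCl2, 0.5 mM EGTA, 2.5 mM DTT, 0.01% Triton X-100 for 1 h. ADP was detected by Transcreener ADP2 competitive fluorescence polarization after 30 min at room temperature.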

[11] = target: Ubiquitin carboxyl-terminal hydrolase 1 (Homo sapiens) (UniProt O94782); assay: Inhibitors of USP1/UAF1: Pilot qHTS (AID 504865);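 note: rhodamine fluorescence freed from ubiquitin-rhodamine substrate followed over time; top concentration of the series differs between compounds; % is set by controls: 0 for no effect and ±100 for the full control effect; nearly all actives have a fitted effect of over 35% in size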
In short: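 USP1/UAF1 complex at 1 nM preincubated 15 min at room temperature with compound, then Ub-Rho substrate added at 150 nM final. Fluorescence (480/540 nm) read kinetically in 50 mM HEPES pH 7.8, 0.5 mM EDTA, 1 mM TCEP, 0.1 mg/ml BSA, 0.01% Tween-20.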

[12] = Primary qHTS for small molecule stabilizers of the endoplasmic reticulum resident proteome: Secreted ER Calcium Modulated Protein (SERCaMP) assay (AID 1508630); note: % is set by controls: 0 for no effect and ±100 for the full control effect
In short: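 The SH-SY5Y reporter protocol was run at 3 concentrations up to 38.3 uM (primary) or 11 concentrations (follow-up): 16 h compound, 100 nM thapsigargin for 4 h, then extracellular luciferase luminescence.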

[13] = target: Cytochrome P450 1A2 (Homo sapiens) (UniProt P05177); assay: p450-cyp1a2 (AID 410; calls by dose curve; note: potency is the fitted concentration of half-maximal effect)
In short: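 Read-out is luminescence from luciferin produced by CYP1A2 demethylation of Luciferin-ME (100uM, at Km). Detection reagent stopped the 60 min NADPH-dependent reaction; signals were normalized to 57 uM furafylline.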

[14] = target: Cytochrome P450 3A4 (Homo sapiens) (UniProt P08684); assay: qHTS Assay for Activators of Cytochrome P450 3A4 (AID 885); note: nearly all actives have a fitted effect of over 65% in size
In short: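 Activators are scored by enhanced luminescence from CYP3A4 conversion of luciferin-PPXE (25uM, equal to KM) to luciferin, after 60 min at RT with an NADPH-regenerating system.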

[15] = qHTS Assay for Identification of Small Molecule Agonists for Hypoxia Response Element Signaling Pathway (AID 914; active = well fitted activation curve with a large enough effect in the signal ratio, with a control signal flat, not every such curve was filed as active; the % refers to the signal ratio; note: potency is the fitted concentration of half-maximal effect); conditions: ME-180 (cervical carcinoma) HRE-bla reporter, beta-lactamase ratio, CoCl2, 17 h; activation: hits give high values
In short: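 A beta-lactamase reporter under hypoxia response element control in ME-180 cells served as the system. Compound titrations plus EC50 CoCl2 ran 17 h at 37 degrees Celsius; AC50 values were fitted from %Activity.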

[16] = target: Lysosomal acid glucosylceramidase (Homo sapiens) (UniProt P04062); assay: Glucocerebrosidase-p2 (AID 348; in the data active = potency below about 10 µM; note: potency is the fitted concentration of half-maximal effect); conditions: purified GBA, blue fluorogenic substrate, 40 min
In short: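 Normal human glucocerebrosidase (0.2 nM) with blue fluorogenic substrate (80 uM final) in citrate/phosphate pH 5.9 with 10mM sodium taurocholate, 0.01% tween-20; 40 min RT, NaOH/glycine stop; fluorescence Ex 365/Em 440; AC50 from a titration from 0.6 nM upwards.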

[17] = target: Cytochrome P450 2D6 (Homo sapiens) (UniProt P10635); assay: qHTS Assay for Inhibitors and Substrates of Cytochrome P450 2D6 (AID 891); note: potency is the fitted concentration of half-maximal effect; nearly all actives have a fitted effect of over 60% in size
In short: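 Luminescent read-out of luciferin formed by 5 nM human CYP2D6 demethylating 30 uM Luciferin-ME EGE (Km level) over 60 min at room temperature after NADPH regeneration addition. Data normalized to full inhibition by 1.43 uM quinidine.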

[18] = target: Cytochrome P450 2C19 (Homo sapiens) (UniProt P33261); assay: qHTS Assay for Inhibitors and Substrates of Cytochrome P450 2C19 (AID 899); note: potency is the fitted concentration of half-maximal effect; nearly all actives have a fitted effect of over 60% in size
In short: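 Signal comes from luciferase acting on luciferin released by CYP2C19-mediated hydroxylation of Luciferin-H EGE, 10uM (KM). Assay mix: 5nM enzyme, 50mM KPO4; 60 min at 37C with NADPH regeneration. Data normalized against 57uM ketoconazole.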

[19] = target: Cytochrome P450 3A4 (Homo sapiens) (UniProt P08684); assay: qHTS Assay for Inhibitors and Substrates of Cytochrome P450 3A4 (AID 884); note: potency is the fitted concentration of half-maximal effect; nearly all actives have a fitted effect of over 50% in size
In short: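 Luminescent readout of luciferin produced by CYP3A4 (20 nM) dealkylation of Luciferin-PPXE, 25 uM (its KM). NADPH-driven reaction ran 60 min at RT after 10 min compound preincubation; data scaled to 57 uM ketoconazole as 100% inhibition.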

Sequence of Cytochrome P450 1A2 (Homo sapiens) (P05177 whole entry, looked up): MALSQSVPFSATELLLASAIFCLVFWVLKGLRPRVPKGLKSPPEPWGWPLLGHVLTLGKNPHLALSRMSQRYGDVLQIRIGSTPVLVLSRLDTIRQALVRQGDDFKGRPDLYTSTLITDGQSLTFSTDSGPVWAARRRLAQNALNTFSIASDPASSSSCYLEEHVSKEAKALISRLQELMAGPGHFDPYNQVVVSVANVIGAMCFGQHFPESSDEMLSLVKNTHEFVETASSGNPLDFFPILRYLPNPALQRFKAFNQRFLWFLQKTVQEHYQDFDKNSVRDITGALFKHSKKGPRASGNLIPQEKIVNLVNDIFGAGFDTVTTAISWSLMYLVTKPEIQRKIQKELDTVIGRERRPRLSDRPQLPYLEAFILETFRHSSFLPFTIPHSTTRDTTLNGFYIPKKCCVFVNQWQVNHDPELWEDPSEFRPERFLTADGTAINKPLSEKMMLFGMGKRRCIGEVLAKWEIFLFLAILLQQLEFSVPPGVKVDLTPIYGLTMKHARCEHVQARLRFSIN
Sequence of Cytochrome P450 3A4 (Homo sapiens) (P08684 whole entry, looked up): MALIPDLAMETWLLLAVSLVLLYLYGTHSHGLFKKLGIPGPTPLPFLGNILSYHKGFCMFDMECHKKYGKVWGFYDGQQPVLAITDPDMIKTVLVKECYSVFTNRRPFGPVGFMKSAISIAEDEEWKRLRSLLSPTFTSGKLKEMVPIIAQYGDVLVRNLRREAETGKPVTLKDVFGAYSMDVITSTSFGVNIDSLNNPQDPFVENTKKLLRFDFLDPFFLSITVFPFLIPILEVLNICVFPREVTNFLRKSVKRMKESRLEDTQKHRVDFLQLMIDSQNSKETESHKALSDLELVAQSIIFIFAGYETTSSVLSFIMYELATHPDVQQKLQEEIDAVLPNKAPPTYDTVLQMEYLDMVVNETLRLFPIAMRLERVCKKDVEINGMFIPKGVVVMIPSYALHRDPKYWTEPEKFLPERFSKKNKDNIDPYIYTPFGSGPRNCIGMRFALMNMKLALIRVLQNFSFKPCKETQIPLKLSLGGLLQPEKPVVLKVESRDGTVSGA
Sequence of Dual specificity protein kinase CLK4 (Homo sapiens) (Q9HAZ1 whole entry, looked up): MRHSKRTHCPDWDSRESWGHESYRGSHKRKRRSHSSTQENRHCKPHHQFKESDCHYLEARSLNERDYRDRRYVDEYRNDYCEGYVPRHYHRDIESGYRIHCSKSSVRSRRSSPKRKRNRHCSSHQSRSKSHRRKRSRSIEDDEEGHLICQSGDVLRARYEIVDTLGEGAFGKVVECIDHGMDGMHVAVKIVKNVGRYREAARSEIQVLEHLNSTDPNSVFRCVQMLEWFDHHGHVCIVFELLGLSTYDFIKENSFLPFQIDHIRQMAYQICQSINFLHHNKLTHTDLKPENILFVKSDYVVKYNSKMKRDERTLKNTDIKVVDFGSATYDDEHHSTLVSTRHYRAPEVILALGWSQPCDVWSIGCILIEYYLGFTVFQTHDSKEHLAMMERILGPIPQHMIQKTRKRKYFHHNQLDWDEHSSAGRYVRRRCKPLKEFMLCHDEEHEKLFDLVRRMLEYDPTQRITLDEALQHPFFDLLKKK
Sequence of Glucocorticoid receptor (Homo sapiens) (P04150 whole entry, looked up, the tested form may be a part): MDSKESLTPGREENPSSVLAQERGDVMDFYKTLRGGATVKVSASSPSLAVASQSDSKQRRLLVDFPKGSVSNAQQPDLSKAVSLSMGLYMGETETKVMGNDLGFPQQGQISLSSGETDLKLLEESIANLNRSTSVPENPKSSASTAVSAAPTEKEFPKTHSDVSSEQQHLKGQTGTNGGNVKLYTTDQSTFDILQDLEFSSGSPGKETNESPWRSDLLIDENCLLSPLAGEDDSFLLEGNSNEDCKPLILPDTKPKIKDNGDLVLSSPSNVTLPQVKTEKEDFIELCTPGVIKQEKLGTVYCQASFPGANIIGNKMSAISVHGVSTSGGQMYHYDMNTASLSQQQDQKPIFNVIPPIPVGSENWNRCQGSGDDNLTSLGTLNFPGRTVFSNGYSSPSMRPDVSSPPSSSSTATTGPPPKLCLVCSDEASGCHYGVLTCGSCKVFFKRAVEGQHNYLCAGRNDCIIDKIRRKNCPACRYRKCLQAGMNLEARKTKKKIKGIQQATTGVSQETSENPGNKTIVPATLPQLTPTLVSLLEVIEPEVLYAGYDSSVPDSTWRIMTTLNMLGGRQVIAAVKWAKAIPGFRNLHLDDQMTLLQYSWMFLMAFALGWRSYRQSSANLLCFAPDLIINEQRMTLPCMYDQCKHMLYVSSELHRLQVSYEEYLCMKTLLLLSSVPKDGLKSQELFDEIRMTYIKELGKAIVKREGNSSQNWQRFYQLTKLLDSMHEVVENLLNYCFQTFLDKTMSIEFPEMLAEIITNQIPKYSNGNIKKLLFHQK
Sequence of 3',5'-cyclic-AMP phosphodiesterase 4B (Homo sapiens) (Q07343 whole entry, looked up): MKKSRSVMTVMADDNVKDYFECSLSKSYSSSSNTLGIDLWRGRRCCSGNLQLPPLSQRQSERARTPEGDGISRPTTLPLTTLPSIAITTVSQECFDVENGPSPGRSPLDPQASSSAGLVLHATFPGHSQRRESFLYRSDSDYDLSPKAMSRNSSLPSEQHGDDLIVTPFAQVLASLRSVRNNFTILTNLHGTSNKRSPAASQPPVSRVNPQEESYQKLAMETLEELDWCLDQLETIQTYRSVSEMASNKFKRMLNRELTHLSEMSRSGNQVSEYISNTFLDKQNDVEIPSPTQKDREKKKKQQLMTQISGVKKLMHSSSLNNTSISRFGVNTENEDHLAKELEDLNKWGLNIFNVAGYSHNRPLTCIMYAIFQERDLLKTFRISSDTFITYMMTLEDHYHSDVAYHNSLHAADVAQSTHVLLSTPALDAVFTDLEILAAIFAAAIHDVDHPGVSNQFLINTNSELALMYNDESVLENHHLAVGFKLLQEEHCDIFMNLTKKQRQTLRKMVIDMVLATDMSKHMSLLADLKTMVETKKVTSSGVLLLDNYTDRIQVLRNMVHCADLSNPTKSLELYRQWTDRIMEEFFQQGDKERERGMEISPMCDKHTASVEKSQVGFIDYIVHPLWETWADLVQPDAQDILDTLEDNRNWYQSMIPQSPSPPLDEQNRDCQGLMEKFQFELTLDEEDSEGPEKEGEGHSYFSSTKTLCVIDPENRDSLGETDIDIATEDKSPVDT
Sequence of Ubiquitin carboxyl-terminal hydrolase 1 (Homo sapiens) (O94782 whole entry, looked up): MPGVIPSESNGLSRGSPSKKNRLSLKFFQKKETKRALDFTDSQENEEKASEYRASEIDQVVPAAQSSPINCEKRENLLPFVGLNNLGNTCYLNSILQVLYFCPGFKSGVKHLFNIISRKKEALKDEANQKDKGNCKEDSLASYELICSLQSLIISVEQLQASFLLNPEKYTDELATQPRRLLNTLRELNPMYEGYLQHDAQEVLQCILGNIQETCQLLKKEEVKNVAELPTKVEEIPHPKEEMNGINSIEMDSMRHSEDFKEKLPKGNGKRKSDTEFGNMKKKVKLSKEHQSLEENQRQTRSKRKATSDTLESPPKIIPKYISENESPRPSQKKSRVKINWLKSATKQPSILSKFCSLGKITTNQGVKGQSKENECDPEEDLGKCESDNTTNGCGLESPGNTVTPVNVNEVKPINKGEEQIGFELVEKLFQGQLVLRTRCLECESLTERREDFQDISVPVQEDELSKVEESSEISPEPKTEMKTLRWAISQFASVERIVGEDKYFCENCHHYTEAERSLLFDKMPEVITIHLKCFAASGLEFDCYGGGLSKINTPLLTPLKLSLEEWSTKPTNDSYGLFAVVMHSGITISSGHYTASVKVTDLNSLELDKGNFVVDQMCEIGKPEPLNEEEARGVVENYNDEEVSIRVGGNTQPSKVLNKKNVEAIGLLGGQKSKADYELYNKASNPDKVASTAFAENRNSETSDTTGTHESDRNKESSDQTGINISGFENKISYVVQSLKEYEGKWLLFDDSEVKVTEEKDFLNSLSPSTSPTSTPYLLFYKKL
Sequence of Lysosomal acid glucosylceramidase (Homo sapiens) (P04062 whole entry, looked up): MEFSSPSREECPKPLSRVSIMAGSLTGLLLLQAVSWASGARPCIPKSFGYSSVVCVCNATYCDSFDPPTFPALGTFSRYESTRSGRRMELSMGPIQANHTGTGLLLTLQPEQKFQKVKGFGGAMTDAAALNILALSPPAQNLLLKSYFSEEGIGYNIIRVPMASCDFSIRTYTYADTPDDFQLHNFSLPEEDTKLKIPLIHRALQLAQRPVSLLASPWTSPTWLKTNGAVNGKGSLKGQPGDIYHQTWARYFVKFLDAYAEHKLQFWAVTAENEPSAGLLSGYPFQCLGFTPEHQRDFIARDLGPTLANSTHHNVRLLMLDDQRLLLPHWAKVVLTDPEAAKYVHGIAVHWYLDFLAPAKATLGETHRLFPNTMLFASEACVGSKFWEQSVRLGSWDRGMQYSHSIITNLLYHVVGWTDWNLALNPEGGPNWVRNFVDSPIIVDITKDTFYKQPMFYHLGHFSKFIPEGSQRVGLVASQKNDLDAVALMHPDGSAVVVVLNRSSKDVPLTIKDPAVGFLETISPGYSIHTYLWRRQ
Sequence of Cytochrome P450 2D6 (Homo sapiens) (P10635 whole entry, looked up): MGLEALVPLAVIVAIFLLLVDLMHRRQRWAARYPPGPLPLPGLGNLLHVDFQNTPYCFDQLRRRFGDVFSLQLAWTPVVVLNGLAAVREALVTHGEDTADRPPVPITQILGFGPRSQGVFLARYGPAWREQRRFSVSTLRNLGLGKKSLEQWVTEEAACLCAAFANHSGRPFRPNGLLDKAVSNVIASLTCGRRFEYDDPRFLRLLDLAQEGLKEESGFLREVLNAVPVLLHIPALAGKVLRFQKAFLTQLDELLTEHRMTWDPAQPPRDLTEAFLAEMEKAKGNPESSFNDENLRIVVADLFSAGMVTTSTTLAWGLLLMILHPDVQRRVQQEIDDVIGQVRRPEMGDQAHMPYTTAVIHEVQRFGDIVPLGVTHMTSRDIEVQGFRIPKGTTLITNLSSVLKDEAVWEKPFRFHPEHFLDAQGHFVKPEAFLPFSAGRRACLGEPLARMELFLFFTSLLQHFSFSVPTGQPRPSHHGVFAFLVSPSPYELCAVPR

COc1cccc(Cn2c(=O)c(-c3cccc(C#N)c3)nc3cnc(N4CCOCC4)nc32)c1
inactive: activity change, negative = inhibition [1] 0.3% | activity change, negative = inhibition [2] 0.194% | activity, negative = inhibition [3] 18.9% | Potency [4] > 9.22 µM | Potency [5] > 46 µM | Potency [6] | Potency [7] | Potency [8] | Potency [9] | Potency [10] | Potency [11] | outcome [12]

CCNc1ncc2nc(CCc3ccccc3)c(=O)n(C[C@H]3CCCO3)c2n1
inactive: activity change, negative = inhibition [1] -23.9% | activity change, negative = inhibition [2] -3.48% | activity, negative = inhibition [3] -9.11% | Potency [4] > 9.22 µM | Potency [5] > 46 µM | Potency [6] | Potency [8] | Potency [9] | Potency [10] | Potency [11] | outcome [12]

CCNc1ncc2nc(-c3cccs3)c(=O)n(CCc3ccccc3)c2n1
inactive: Potency [4] > 9.22 µM | Potency [5] > 46 µM | Potency [6] | Potency [14] | Potency [8] | Potency [9] | Potency [10] | Potency [11] | outcome [12]
active: Potency [13] 10 µM | activity, negative = inhibition [3] 98% [activator] | Potency [15] 1 µM

CN(C)c1ncc2nc(-c3ccccc3)c(=O)n(Cc3cccs3)c2n1
active: Potency [15] 3.16 µM
inactive: Potency [16] > 11.4 µM | Potency [4] > 9.22 µM | Potency [5] > 46 µM | Potency [14] | Potency [8] | Potency [9] | Potency [10] | Potency [11] | outcome [12]

O=c1c(-c2cc(F)cc(F)c2)nc2cnc(N3CCOCC3)nc2n1Cc1ccc(F)cc1
active: Potency [15] 3.16 µM
inactive: Potency [16] > 11.4 µM | Potency [4] > 9.22 µM | Potency [5] > 46 µM | Potency [6] | Potency [7] | Potency [8] | Potency [9] | Potency [10] | outcome [12]

CNc1ccnc(-c2cccc(NS(C)(=O)=O)c2)n1
inactive: activity change, negative = inhibition [1] 13.6% | activity change, negative = inhibition [2] 18.6% | activity, negative = inhibition [3] -1.8% | Potency [4] > 46 µM | Potency [5] > 46 µM | Potency [6] | Potency [7] | Potency [8] | Potency [9] | Potency [10] | Potency [11] | outcome [12]

COc1ccc(CNc2ccnc(-c3ccc(N(C)C)cc3)n2)c(OC)c1
active: Potency [13] 3.16 µM
inactive: activity change, negative = inhibition [1] 8.69% | activity change, negative = inhibition [2] -3.37% | activity, negative = inhibition [3] -13.6% | Potency [4] > 46 µM | Potency [5] > 46 µM | Potency [6] | Potency [7] | Potency [14] | Potency [8] | Potency [9] | Potency [10] | Potency [11] | outcome [12]

COc1ccccc1CNc1ccnc(-c2ccccc2OC)n1
active: Potency [13] 3.98 µM | Potency [17] 1.58 µM
inactive: activity change, negative = inhibition [1] -0.503% | activity change, negative = inhibition [2] -0.0586% | activity, negative = inhibition [3] 9.83% | Potency [5] > 46 µM | Potency [6] | Potency [7] | Potency [14] | Potency [8] | Potency [9] | Potency [10] | outcome [12]

N#CCCn1c(=O)cnc2cnc(Oc3cccc(Cl)c3)nc21
inactive: activity change, negative = inhibition [1] 5.43% | activity change, negative = inhibition [2] -14% | activity, negative = inhibition [3] -4.72% | Potency [4] > 9.22 µM | Potency [5] > 46 µM | Potency [6] | Potency [7] | Potency [8] | Potency [9] | Potency [10] | Potency [11] | outcome [12]

Cc1noc(C)c1-c1nccc(N2CCN(C)CC2)n1
active: Potency [13] 2 µM
inactive: activity change, negative = inhibition [1] 16% | activity change, negative = inhibition [2] -10.9% | activity, negative = inhibition [3] 11.7% | Potency [4] > 46 µM | Potency [5] > 46 µM | Potency [6] | Potency [7] | Potency [8] | Potency [9] | Potency [10] | Potency [11] | outcome [12]

CCNc1ncc2nc(-c3ccc(OC)cc3)c(=O)n(Cc3cccs3)c2n1
active: Potency [13] 0.631 µM | Potency [15] 3.16 µM
inactive: activity change, negative = inhibition [2] 2.94% | Potency [4] > 9.22 µM | Potency [5] > 46 µM | Potency [6] | Potency [14] | Potency [8] | Potency [9] | Potency [10] | Potency [11] | outcome [12]

COc1ccccc1CNc1ccnc(-c2ccccc2Cl)n1
active: Potency [13] 5.01 µM | Potency [18] 1.58 µM
inactive: activity change, negative = inhibition [1] -21.9% | activity change, negative = inhibition [2] -0.207% | activity, negative = inhibition [3] -0.645% | Potency [4] > 46 µM | Potency [5] > 46 µM | Potency [6] | Potency [7] | Potency [14] | Potency [8] | Potency [9] | Potency [10] | outcome [12]

COc1cccc(-c2nc(NCc3ccccc3OC)c3ccccc3n2)c1
active: Potency [13] 0.631 µM | Potency [19] 3.98 µM | Potency [18] 7.94 µM
inactive: activity change, negative = inhibition [1] 9.52% | activity, negative = inhibition [3] -9.86% | Potency [5] > 46 µM | Potency [6] | Potency [14] | Potency [8] | Potency [9] | Potency [10] | Potency [11] | outcome [12]

COc1ccccc1CNc1ccnc(-c2ccc(N(C)C)cc2)n1
active: Potency [13] 0.794 µM | Potency [19] 7.94 µM | Potency [17] 0.501 µM
inactive: activity change, negative = inhibition [1] -10.1% | activity change, negative = inhibition [2] -1.75% | activity, negative = inhibition [3] -10.8% | Potency [4] > 46 µM | Potency [5] > 46 µM | Potency [6] | Potency [7] | Potency [14] | Potency [8] | Potency [9] | Potency [10] | Potency [11] | outcome [12]

Source: PubChem BioAssay (NCATS)
